{"source": "PubChem BioAssay", "note": "Values without a mark were called inactive. How the calls were made is not given here."}
{"target": "L-lactate dehydrogenase (Plasmodium falciparum (isolate CDC / Honduras)) (UniProt Q27743)", "sequence (Q27743 whole entry, looked up)": "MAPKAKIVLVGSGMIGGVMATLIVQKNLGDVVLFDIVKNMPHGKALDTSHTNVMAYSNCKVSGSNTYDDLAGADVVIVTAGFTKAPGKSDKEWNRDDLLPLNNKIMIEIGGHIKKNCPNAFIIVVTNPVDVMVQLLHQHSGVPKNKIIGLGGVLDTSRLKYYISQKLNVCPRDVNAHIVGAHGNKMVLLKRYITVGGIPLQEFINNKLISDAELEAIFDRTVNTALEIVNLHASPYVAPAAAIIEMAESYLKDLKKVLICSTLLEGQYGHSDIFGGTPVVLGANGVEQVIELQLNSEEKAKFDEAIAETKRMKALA", "assay": "PfLDH activity inhibition – cell lysate, 3D7 strain, counter-screen for P. falciparum growth inhibition project (AID 2304);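 further: 0% = vehicle and 100% = reference inhibitor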", "conditions": "P. falciparum 3D7 crude extract, LDH APAD/NBT absorbance; at 2 µM; hits give high values", "units": {"inhibition": "%"}}
{"smiles": "CN1CCC(N(Cc2ccc(-c3ccc(C(F)(F)F)cc3)cc2)C(=O)Cn2cc(Cc3cnn(C)c3)c(=O)nc2SCc2cccc(F)c2F)CC1", "inhibition": 7}
{"smiles": "c1ccc2c(CNc3ccnc(NCc4cccc5ccccc45)n3)cccc2c1", "inhibition": 3}
{"smiles": "O=C(Nc1cccc(CN2CCN(Cc3ccc(O)cc3)CC2)c1)c1cc2ccccc2s1", "inhibition": -4}
{"smiles": "CC(=O)Nc1ccc(C(=O)Nc2ccc(-c3csc(-c4nc5ccccc5[nH]4)c3)cc2)cn1", "inhibition": -3}
{"smiles": "CC1(C)N=C(N)N=C(N)N1OCc1ccc(-c2ccccc2)cc1", "inhibition": -6}
{"smiles": "Cc1ccc2c(NN=Cc3cccc(Cl)c3)cc(C)nc2c1", "inhibition": -2}
{"smiles": "COc1ccc2nccc([C@@H](O)CN3CCC(NCc4cc5cc(C)ccc5s4)CC3)c2c1", "inhibition": 3}
{"smiles": "Cc1cccc2sc(N(CCCn3ccnc3)C(=O)C=Cc3cccs3)nc12", "inhibition": 2}
{"smiles": "O=C(NCCCCN1CCC(c2ccc3c(c2OCC(O)c2ccc(Cl)cc2)CCCC3)CC1)c1ccc(-c2ccc(C(F)(F)F)cc2)cc1", "note": "(centres undefined)", "inhibition": -3}
{"smiles": "OC(CNCCc1ccccc1)Cn1c2ccc(Cl)cc2c2cc(Cl)ccc21", "note": "(centres undefined)", "inhibition": 8}
{"smiles": "Cc1cc(N(C)C2CCN(CC3CCCCC3)C2)nc(Nc2ccc(Cl)cc2)n1", "note": "(centres undefined)", "inhibition": -5}
{"smiles": "COc1ccc(CN2CCC(NCc3ccc(C(F)(F)F)cc3)CC2)cc1", "inhibition": 2}
{"smiles": "O=C(Cc1ccccc1)NC(CCN1CCC(N(C2CC2)S(=O)(=O)c2cccc(C(F)(F)F)c2)CC1)c1ccc(Cl)c(Cl)c1", "note": "(centres undefined)", "inhibition": 6}
{"smiles": "COc1cccc(C(=O)NC(c2ccc(Cl)cc2Cl)c2cc(Cl)c3cccnc3c2O)c1", "note": "(centres undefined)", "inhibition": -8}
